Experimental data as given in ChEMBL document CHEMBL1961873, “Compounds: GSK PKIS; Assays: Nanosyn kinase panel” (2012).

Assays:
[1] = biological target: Tyrosine-protein kinase Fer (Homo sapiens) (UniProt P16591); details: at 1 µM
[2] = biological target: Tyrosine-protein kinase Fes/Fps (Homo sapiens) (UniProt P07332); details: at 0.1 µM
[3] = biological target: Tyrosine-protein kinase Fes/Fps (Homo sapiens) (UniProt P07332); details: at 1 µM
[4] = biological target: Fibroblast growth factor receptor 1 (Homo sapiens) (UniProt P11362); details: at 0.1 µM
[5] = biological target: Fibroblast growth factor receptor 1 (Homo sapiens) (UniProt P11362); details: at 1 µM
[6] = biological target: Fibroblast growth factor receptor 2 (Homo sapiens) (UniProt P21802); details: at 0.1 µM
Fibroblast growth factor receptor 2 (Homo sapiens), sequence (P21802 22-821 limits assumed): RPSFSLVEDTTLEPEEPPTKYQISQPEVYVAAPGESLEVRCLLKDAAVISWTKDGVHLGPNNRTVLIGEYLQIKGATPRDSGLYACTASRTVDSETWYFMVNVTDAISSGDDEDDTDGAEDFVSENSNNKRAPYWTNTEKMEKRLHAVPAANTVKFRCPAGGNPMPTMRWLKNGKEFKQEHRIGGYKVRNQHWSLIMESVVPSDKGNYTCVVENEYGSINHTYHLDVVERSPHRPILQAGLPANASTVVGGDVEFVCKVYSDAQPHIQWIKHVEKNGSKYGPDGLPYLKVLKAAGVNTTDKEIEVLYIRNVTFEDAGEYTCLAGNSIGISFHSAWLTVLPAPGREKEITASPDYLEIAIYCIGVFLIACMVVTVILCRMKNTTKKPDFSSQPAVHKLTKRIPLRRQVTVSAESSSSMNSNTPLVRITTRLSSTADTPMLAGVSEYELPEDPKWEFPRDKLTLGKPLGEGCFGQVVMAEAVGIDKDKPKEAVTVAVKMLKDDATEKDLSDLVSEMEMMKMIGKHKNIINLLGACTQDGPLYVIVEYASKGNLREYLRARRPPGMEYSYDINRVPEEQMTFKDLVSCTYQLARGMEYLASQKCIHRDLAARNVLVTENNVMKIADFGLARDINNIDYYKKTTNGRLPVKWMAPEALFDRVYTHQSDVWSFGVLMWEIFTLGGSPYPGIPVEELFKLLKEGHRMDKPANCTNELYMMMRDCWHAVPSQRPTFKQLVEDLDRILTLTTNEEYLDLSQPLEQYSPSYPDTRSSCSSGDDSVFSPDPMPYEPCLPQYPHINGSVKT

[7] = biological target: Fibroblast growth factor receptor 2 (Homo sapiens) (UniProt P21802); details: at 1 µM
[8] = biological target: Fibroblast growth factor receptor 3 (Homo sapiens) (UniProt P22607); details: at 0.1 µM
Fibroblast growth factor receptor 3 (Homo sapiens), sequence (P22607 23-806 limits assumed): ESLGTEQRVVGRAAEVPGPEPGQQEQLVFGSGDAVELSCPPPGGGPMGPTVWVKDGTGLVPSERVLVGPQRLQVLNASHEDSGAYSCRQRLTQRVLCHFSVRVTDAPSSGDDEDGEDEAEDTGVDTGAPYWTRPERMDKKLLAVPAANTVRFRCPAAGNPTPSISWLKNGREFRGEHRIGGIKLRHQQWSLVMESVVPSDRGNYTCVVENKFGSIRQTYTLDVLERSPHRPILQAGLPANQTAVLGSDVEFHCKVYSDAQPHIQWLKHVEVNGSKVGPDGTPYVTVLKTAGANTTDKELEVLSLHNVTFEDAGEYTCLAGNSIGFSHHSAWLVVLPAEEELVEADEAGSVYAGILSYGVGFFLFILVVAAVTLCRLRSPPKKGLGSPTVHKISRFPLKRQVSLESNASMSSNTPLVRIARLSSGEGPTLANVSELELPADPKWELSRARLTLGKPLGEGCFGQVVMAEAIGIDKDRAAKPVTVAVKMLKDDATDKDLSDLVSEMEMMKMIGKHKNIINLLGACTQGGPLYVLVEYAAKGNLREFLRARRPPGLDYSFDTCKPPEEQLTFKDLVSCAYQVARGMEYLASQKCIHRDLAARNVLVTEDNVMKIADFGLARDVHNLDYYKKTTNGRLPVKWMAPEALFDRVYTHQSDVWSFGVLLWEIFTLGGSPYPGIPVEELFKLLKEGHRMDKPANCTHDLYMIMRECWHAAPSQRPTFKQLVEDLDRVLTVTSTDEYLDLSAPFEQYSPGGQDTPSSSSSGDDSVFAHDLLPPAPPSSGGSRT

[9] = biological target: Fibroblast growth factor receptor 3 (Homo sapiens) (UniProt P22607); details: at 1 µM
[10] = biological target: Fibroblast growth factor receptor 4 (Homo sapiens) (UniProt P22455); details: at 0.1 µM
Fibroblast growth factor receptor 4 (Homo sapiens), sequence (P22455 22-802 limits assumed): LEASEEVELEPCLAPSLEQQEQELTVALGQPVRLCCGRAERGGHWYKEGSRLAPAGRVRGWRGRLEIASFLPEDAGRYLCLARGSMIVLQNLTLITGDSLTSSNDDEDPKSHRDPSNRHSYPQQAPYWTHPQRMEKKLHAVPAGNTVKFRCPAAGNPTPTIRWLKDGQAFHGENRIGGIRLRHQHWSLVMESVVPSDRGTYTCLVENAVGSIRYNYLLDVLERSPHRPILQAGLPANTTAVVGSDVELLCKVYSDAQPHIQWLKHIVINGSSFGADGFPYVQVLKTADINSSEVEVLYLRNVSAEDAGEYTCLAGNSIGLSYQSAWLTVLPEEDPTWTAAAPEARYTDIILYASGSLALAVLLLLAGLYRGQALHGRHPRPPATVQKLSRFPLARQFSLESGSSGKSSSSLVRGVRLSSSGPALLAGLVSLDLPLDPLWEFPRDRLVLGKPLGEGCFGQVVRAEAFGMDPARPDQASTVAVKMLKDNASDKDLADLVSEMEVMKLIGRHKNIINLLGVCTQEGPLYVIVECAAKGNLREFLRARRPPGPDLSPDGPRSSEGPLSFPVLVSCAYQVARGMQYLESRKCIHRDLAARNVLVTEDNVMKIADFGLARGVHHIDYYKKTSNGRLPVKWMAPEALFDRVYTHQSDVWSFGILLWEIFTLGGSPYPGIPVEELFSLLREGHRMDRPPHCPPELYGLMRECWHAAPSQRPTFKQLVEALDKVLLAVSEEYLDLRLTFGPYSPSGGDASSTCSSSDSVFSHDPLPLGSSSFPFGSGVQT

[11] = biological target: Fibroblast growth factor receptor 4 (Homo sapiens) (UniProt P22455); details: at 1 µM
[12] = biological target: Tyrosine-protein kinase Fgr (Homo sapiens) (UniProt P09769); details: at 0.1 µM
Tyrosine-protein kinase Fgr (Homo sapiens), sequence (P09769 2-529 limits assumed): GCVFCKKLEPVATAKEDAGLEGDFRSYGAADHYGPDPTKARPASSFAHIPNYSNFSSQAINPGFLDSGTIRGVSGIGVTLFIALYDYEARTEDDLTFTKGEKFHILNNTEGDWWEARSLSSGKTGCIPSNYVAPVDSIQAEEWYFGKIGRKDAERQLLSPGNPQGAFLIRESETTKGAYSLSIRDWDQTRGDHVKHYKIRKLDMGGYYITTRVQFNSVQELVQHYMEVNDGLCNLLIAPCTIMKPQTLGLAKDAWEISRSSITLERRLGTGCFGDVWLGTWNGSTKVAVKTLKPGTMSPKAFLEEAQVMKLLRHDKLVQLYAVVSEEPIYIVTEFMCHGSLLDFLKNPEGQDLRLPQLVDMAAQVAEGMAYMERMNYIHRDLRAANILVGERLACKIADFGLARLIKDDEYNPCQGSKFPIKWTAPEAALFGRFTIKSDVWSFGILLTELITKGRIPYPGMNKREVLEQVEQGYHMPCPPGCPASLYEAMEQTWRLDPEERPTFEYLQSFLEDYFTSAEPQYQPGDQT

[13] = biological target: Tyrosine-protein kinase Fgr (Homo sapiens) (UniProt P09769); details: at 1 µM
[14] = biological target: Vascular endothelial growth factor receptor 1 (Homo sapiens) (UniProt P17948); details: at 0.1 µM
[15] = biological target: Vascular endothelial growth factor receptor 1 (Homo sapiens) (UniProt P17948); details: at 1 µM
[16] = biological target: Receptor-type tyrosine-protein kinase FLT3 (Homo sapiens) (UniProt P36888); details: at 0.1 µM
[17] = biological target: Receptor-type tyrosine-protein kinase FLT3 (Homo sapiens) (UniProt P36888); details: at 1 µM
[18] = tested on: T1, Receptor-type tyrosine-protein kinase FLT3 (Homo sapiens), P36888 [D835Y]; details: at 0.1 µM
T1 sequence (whole entry): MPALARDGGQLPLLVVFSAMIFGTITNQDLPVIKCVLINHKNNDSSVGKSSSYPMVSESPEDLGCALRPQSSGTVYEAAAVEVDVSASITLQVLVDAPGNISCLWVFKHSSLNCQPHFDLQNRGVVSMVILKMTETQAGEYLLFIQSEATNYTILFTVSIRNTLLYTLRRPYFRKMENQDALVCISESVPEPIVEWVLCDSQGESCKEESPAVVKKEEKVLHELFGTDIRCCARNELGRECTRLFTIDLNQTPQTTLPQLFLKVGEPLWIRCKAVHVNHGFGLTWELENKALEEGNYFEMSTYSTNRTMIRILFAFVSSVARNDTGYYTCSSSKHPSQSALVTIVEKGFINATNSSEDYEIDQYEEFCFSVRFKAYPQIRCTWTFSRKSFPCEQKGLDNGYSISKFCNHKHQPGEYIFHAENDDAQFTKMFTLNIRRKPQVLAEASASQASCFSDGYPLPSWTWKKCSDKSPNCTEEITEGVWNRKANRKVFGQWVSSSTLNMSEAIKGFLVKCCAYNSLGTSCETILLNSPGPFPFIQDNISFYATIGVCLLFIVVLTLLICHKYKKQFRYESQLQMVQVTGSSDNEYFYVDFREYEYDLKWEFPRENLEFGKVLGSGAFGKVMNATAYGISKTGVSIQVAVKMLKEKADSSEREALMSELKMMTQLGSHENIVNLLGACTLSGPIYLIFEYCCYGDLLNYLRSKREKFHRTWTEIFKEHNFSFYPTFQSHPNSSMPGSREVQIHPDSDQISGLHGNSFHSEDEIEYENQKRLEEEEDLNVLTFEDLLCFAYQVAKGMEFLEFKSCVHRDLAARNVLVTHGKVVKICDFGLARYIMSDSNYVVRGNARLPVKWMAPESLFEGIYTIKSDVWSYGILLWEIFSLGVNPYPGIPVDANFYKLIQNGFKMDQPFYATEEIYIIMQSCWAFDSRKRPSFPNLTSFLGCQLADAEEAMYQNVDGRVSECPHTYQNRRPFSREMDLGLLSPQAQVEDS

[19] = biological target: Non-receptor tyrosine-protein kinase TYK2 (Homo sapiens) (UniProt P29597); details: at 1 µM;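 also: values are mean percent inhibition of TYK2 kinase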
Non-receptor tyrosine-protein kinase TYK2 (Homo sapiens), sequence (P29597 whole entry): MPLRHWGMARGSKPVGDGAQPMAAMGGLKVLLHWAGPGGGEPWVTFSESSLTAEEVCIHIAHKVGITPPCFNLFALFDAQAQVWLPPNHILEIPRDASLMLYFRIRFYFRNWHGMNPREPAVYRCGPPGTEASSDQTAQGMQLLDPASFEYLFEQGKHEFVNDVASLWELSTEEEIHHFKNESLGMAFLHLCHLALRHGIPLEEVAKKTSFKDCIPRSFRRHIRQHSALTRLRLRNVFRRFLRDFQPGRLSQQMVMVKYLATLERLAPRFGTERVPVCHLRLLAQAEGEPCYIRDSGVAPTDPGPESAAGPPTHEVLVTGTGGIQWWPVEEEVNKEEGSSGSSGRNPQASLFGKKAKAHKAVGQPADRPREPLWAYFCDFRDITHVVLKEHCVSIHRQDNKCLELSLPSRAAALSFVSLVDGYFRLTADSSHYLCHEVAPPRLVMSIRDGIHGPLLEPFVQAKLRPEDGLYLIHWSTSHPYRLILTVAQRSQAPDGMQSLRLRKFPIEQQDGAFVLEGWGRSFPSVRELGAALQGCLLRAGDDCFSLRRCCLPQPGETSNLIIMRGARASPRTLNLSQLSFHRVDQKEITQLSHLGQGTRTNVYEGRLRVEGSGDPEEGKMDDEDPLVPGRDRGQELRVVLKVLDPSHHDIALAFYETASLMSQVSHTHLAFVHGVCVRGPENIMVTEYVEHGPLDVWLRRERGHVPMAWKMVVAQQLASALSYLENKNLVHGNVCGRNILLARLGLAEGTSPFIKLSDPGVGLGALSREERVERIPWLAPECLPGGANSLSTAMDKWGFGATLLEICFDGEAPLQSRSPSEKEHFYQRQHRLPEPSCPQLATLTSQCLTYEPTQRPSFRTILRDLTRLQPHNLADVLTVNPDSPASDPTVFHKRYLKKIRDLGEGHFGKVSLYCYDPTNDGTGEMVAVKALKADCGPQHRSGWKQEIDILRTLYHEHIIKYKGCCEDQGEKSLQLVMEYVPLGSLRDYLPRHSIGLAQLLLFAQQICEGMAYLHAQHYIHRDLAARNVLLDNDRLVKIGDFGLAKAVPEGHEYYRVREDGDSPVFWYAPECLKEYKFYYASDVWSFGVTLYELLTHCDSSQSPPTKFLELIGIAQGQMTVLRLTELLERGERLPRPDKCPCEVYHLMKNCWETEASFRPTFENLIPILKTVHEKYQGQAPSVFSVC

[20] = biological target: T2, Tyrosine-protein kinase receptor TYRO3 (Homo sapiens) (UniProt Q06418); details: at 0.1 µM;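 also: reported percentages are averaged inhibition values of TYRO3 kinase activity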
T2 sequence (whole entry): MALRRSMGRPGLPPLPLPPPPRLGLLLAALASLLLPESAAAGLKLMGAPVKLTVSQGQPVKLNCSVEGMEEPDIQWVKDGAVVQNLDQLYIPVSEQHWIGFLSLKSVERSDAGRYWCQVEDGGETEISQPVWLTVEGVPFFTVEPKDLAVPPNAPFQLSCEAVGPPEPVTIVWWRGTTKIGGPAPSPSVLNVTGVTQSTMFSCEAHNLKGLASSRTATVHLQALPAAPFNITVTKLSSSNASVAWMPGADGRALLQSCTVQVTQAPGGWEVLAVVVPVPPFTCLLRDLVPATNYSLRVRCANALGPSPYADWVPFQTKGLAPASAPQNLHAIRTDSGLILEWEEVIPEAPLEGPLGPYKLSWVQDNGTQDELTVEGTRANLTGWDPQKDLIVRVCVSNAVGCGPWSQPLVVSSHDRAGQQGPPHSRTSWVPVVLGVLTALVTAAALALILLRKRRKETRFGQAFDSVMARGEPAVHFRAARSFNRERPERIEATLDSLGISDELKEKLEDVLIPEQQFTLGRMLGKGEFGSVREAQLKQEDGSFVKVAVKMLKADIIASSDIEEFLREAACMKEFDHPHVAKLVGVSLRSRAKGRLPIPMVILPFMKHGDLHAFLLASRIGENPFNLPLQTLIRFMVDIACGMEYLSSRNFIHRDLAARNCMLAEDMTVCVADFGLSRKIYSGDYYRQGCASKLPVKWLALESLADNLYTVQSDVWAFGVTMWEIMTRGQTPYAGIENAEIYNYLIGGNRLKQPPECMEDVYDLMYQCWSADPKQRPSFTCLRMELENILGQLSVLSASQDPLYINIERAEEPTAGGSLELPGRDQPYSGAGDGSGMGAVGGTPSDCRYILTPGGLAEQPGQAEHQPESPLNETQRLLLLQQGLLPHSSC

Tyrosine-protein kinase Fer (Homo sapiens), sequence (P16591 whole entry, looked up): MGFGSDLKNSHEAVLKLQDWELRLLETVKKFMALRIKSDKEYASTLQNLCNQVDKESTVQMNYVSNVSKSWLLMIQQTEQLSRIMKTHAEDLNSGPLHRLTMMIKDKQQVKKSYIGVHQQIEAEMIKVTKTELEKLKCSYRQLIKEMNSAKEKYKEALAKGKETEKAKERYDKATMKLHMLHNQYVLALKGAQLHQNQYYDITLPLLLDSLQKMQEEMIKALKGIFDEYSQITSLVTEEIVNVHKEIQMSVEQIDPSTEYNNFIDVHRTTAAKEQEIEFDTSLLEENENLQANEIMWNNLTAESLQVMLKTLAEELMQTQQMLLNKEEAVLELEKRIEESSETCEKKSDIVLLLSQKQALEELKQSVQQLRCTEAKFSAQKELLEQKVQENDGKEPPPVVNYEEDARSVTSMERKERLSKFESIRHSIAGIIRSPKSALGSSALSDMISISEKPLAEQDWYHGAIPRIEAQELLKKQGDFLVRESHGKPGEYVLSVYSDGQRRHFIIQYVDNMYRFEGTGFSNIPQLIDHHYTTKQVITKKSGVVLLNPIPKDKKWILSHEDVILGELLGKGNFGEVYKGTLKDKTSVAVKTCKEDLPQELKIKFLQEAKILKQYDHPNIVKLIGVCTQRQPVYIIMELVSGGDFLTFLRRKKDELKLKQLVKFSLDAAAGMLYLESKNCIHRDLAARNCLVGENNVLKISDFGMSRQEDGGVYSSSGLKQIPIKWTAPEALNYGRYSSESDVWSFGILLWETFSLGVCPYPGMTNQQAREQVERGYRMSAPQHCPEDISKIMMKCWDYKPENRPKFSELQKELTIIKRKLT

| SMILES | inhibition [1] | inhibition [2] | inhibition [3] | inhibition [4] | inhibition [5] | inhibition [6] | inhibition [7] | inhibition [8] | inhibition [9] | inhibition [10] | inhibition [11] | inhibition [12] | inhibition [13] | inhibition [14] | inhibition [15] | inhibition [16] | inhibition [17] | inhibition [18] | inhibition [19] | inhibition [20] |
| --- | --- | --- | --- | --- | --- | --- | --- | --- | --- | --- | --- | --- | --- | --- | --- | --- | --- | --- | --- | --- |
| COc1cc(Nc2nccc(Nc3ccc4c(C)n[nH]c4c3)n2)cc(OC)c1OC | 36.1% | 3.05% | 10.6% | 5.2% | 24.8% | 7.33% | 39.8% | 8.22% | 30.5% | 2.39% | 2.48% | 18.2% | 57.5% | 38.3% | 88% | 57.8% | 90.3% | 52.4% | 33.3% | 5.01% |
| COc1ccc(-c2cc(-c3c[nH]nc3-c3ccccn3)ccn2)cc1 | 7.83% | 3.39% | 3.93% | 1.12% | -0.51% | 1.91% | 4.55% | 8.17% | 5.23% | -2.23% | 6.88% | 5.33% | 4.21% | 3.66% | 8.02% | 3.81% | – | 1.47% | -4.16% | 2.81% |
| CCn1c(-c2nonc2N)nc2c(C#CC(C)(C)O)nc(OC[C@H](N)c3ccccc3)cc21 | 7.41% | 4.38% | 7.88% | 4.14% | 2.91% | 4.95% | 4.18% | 9.04% | 3.32% | 3.89% | 2.04% | 0.69% | 5.54% | 6.07% | 30.4% | 2.64% | 2.43% | -0.59% | -3.88% | 0.23% |
| CCOc1ccc2c(-c3ccnc(Nc4cccc(C(F)(F)F)c4)n3)cnn2n1 | 7.63% | 2.3% | 2.59% | 2.54% | 7.08% | 3.04% | 7.12% | 2.18% | 5.74% | -0.43% | -0.95% | 2.53% | 5.2% | -0.98% | 1.9% | -0.37% | 5.14% | – | 0% | 0.79% |
| CC1=C(C(=O)Nc2cc(Cl)c3[nH]ncc3c2)C(c2ccc(C(F)(F)F)cc2)CC(=O)N1 (configuration not stated) | 3.32% | 2.07% | 2.33% | -0.25% | 2.9% | 3.38% | 3.56% | 9.2% | 3.77% | 2.42% | 2.25% | 2.78% | 4.88% | -0.55% | -1.53% | 1.66% | 3.1% | -4.83% | -1.04% | 3.7% |
| Cc1cccc2c1NC(=O)/C2=N\Nc1ccc(S(N)(=O)=O)cc1 | 0.93% | 2.06% | 2.97% | 6.31% | 5.84% | 7.75% | 3.25% | 3.97% | 3.33% | 2.12% | 1.63% | 0.52% | 4.37% | -0.48% | -0.65% | 2.88% | 8.43% | 3.4% | -0.5% | 3.05% |
| CNC(=O)c1cccc(C#Cc2cncnc2Nc2ccc(OCc3cccc(F)c3)c(Cl)c2)c1 | 2.2% | 0.17% | 1.47% | -1.46% | 0.26% | 0.94% | 8.07% | 1.87% | – | 0.5% | 1.45% | 4.48% | 6.13% | 1.95% | 1.32% | 1.74% | 3.22% | 1.13% | 0.07% | 3.38% |
